FEN1 inh: qHTS Assay for the Inhibitors of Human Flap endonuclease 1 (FEN1) | P39748 | Recombinant FEN1 flap cleavage, fluorescence, 15 min | Potency, µM (top dose mostly 114 µM), actives largely listed as inhibitors | 390,000 tested, 0.35% active | AID 588795, 2011; note: nearly all actives have a fitted effect of over 65% in size
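Nuclease activity of 10 nM FEN1 was measured after 15 min of room-temperature exposure to titrated compounds, by adding 50 nM flap substrate and reading plates at 0 and 15 min.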
POLB inh: qHTS Assay for Inhibitors of DNA Polymerase Beta | AID 485314, 2010 | Pol beta primer extension/strand displacement, fluorescence kinetic | 340,000 tested, 1.3% active | Potency, µM (series often up to 114 µM), usual class: inhibitors | P06746
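Values derive from four-parameter Hill fits of normalized kinetic data: reads at 0 and 10 min following addition of 50 nM substrate to 10 nM Pol beta preincubated 15 min with compound.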
Pol kappa inh-1: qHTS for Inhibitors of Polymerase Kappa; Potency, µM (titrated, usually from 107 µM), hits mostly inhibitors; AID 588579, 2011; 400,000 tested, 0.53% active; DNA polymerase kappa (Homo sapiens), Q9UBT6; purified Pol kappa, fluorescent DNA synthesis assay, 10 min
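Pol kappa 10 nM + cpd, 15 min RT; start w/ substrate 50 nM final; fluorescence kinetic read, 0 and 10 min. Neg ctrl: buffer, no enzyme.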
Pol eta inh-1: qHTS for Inhibitors of Polymerase Eta; DNA polymerase eta (Homo sapiens), Q9Y253; recombinant Pol eta, fluorescent DNA replication assay; Potency, µM (titrated, usually from 114 µM), actives largely listed as inhibitors; 390,000 tested, 1.2% active; AID 588591, 2011
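Fluorescent replication assay: 50 nM final substrate added after a 15 min room-temperature compound preincubation with 10 nM enzyme. Signal taken at 0 min and again at 10 min.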
WRN inhibitor: qHTS for Inhibitors of WRN Helicase | Bifunctional 3'-5' exonuclease/ATP-dependent helicase WRN (Homo sapiens), Q14191 | WRN helicase unwinding, fluorescent forked duplex, kinetic | Potency, µM (series often up to 114 µM), hits mostly inhibitors | 360,000 tested, 0.46% active; note: nearly all actives have a fitted effect of over 55% in size
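WRN at 20 nM final preincubated with compound 15 min at room temperature; reaction started with 100 nM fluorophore/quencher forked duplex oligonucleotide and 2 mM ATP final. Unwinding followed kinetically by red fluorescence (ex 525, em 598 nm).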
POLI inh: qHTS for Inhibitors of Polymerase Iota. Pol iota fluorescent replication assay, 10 min. Potency, µM (top dose mostly 115 µM), usual class: inhibitors. 390,000 tested, 1% active. AID 588590, 2011
Target sequence (Q9UNA4 whole entry, looked up): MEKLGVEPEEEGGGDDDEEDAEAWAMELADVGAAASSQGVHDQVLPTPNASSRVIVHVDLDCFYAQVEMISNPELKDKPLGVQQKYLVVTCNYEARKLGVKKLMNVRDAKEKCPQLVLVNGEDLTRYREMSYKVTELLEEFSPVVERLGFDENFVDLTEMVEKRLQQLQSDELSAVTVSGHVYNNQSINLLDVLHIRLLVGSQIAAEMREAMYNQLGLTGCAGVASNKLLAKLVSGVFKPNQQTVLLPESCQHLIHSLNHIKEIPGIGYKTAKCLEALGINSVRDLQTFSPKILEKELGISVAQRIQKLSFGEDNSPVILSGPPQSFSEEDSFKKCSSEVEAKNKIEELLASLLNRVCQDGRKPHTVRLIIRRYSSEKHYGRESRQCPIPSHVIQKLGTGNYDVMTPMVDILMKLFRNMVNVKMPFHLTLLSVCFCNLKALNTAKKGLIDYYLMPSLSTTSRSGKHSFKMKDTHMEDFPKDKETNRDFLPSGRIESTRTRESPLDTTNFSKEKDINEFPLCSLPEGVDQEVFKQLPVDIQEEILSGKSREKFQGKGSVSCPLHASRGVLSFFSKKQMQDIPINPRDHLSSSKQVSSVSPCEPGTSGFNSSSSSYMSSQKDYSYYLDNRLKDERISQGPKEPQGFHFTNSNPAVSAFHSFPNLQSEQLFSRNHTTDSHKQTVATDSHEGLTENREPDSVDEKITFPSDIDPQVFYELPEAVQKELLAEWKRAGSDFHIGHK
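Pol iota at 10 nM preincubated 15 min with compounds at room temperature; reaction started with fluorescent substrate, 50 nM final. Fluorescence read kinetically at 0 and 10 min; buffer-only wells as negative control.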
PGK validate: qHTS for inhibitors of Phosphogylcerate Kinase: Hit Validation Screen. shares compounds with Pol kappa inh-1. TbPGK coupled GAPDH assay, Kinase-Glo luminescence. Potency, µM (highest dose often 57.5 µM), usual class: inhibitors. 500 tested, 79% active; note: nearly all actives have a fitted effect of over 65% in size
POLI cherry-pick: qHTS for Inhibitors of Polymerase Iota: Confirmatory Assay for Cherry-picked Compounds. Potency, µM, hits mostly inhibitors. 1,500 tested, 77% active. Pol iota primer extension, TAMRA/BHQ fluorescence. shares compounds with Pol kappa inh-1
Pol kappa inh-2: qHTS for Inhibitors of Polymerase Kappa: Confirmatory Assay for Cherry-picked Compounds; purified Pol-kappa, fluorescent strand-displacement substrate; shares compounds with Pol eta inh-1; 920 tested, 76% active; Potency, µM, usual class: inhibitors; AID 720501, 2013
Pol eta inh-2: qHTS for Inhibitors of Polymerase Eta: Confirmatory Assay for Cherry-picked Compounds | shares compounds with Pol eta inh-1 | Pol eta primer extension, TAMRA/BHQ fluorescence, 10 min | Potency, µM, usual class: inhibitors | 2,600 tested, 64% active | AID 720502, 2013
Of the large screens only hits and unclear results are named; the others gave an inactive call (follow-up assays come after a bar, where shown). In the library only some 2.4% were active in any assay of this set; here they are far more common. Calls come from the whole dose curve; as a rule, active = well fitted curve in the direction sought with a large enough effect; inconclusive = small, poorly fitted or top-dose-only effect, or another doubt; inactive = no such curve, though single readings can be large; an effect the other way counts as inactive or inconclusive.

CCc1ccc(/C(C)=N/NC(=O)CNC(=O)/C=C/c2ccco2)cc1	FEN1 inh 45µM, Pol kappa inh-1 32µM, Pol eta inh-1 8.9µM, WRN inhibitor 28µM, POLI inh 5µM (no result: POLB inh) | PGK validate 3.3µM | POLI cherry-pick 15 | Pol eta inh-2 21
O=S(=O)(c1ccccc1Br)N1CCN(c2nc(-c3cccs3)nc3ccccc23)CC1	none (no result: POLB inh, Pol eta inh-1, WRN inhibitor)
Cc1ccc2nc3sc(C(=O)Nc4ccncc4)cc3cc2c1	none (no result: FEN1 inh, POLB inh, Pol kappa inh-1, Pol eta inh-1, WRN inhibitor, POLI inh) | POLI cherry-pick inconclusive
O=C1C=C(O)c2[nH]c(=O)ccc2C1=O	FEN1 inh inconclusive, Pol kappa inh-1 inconclusive, Pol eta inh-1 18µM, WRN inhibitor inconclusive, POLI inh 18µM (no result: POLB inh) | POLI cherry-pick 53 | Pol kappa inh-2 24 | Pol eta inh-2 48
COc1ccc(CC(=O)n2[nH]c(=O)c3ccccc3c2=O)cc1OC	none
CC(=O)c1ccc(S(=O)(=O)Nc2cccc(-n3cnnn3)c2)cc1	POLB inh inconclusive, Pol kappa inh-1 inconclusive, Pol eta inh-1 7.9µM, WRN inhibitor 56µM, POLI inh 20µM | POLI cherry-pick 75 | Pol eta inh-2 30
Cc1ccc(S(=O)(=O)NCl)cc1	none (no result: FEN1 inh, POLB inh, Pol eta inh-1, WRN inhibitor, POLI inh)
COC(=O)c1ccc(COc2ccccc2/C=C/C(=O)c2ccc(OCC(=O)O)cc2)cc1	FEN1 inh inconclusive, POLB inh 50µM, Pol eta inh-1 22µM, WRN inhibitor inconclusive, POLI inh inconclusive | POLI cherry-pick 47 | Pol eta inh-2 48
COc1ccccc1NC(=O)Cn1c(O)c(N=NC(=O)c2ccccc2O)c2ccccc21	FEN1 inh inconclusive, POLB inh inconclusive, Pol kappa inh-1 inconclusive, Pol eta inh-1 50µM, POLI inh inconclusive | POLI cherry-pick inconclusive | Pol kappa inh-2 inconclusive
CC(C)CCN1CCN(Cc2ccc3nsnc3c2)CC1CCO (stereo not drawn)	none | PGK validate inactive
Cc1nn(C)c2c1c(-c1ccccc1)cc(=O)n2CC(=O)NC(C)c1ccccc1 (stereo not drawn)	POLB inh 14µM, Pol kappa inh-1 inconclusive, Pol eta inh-1 25µM, POLI inh inconclusive (no result: WRN inhibitor) | POLI cherry-pick 34 | Pol kappa inh-2 17 | Pol eta inh-2 27
CNc1ncncc1-c1ccccc1C(F)(F)F	none (no result: FEN1 inh, POLB inh, Pol eta inh-1, WRN inhibitor, POLI inh)
CC(=O)Nc1cc(C(=O)CSc2nnc(C3CC3)n2C2CC2)ccc1O	Pol kappa inh-1 35µM, Pol eta inh-1 11µM, WRN inhibitor inconclusive, POLI inh 8.9µM (no result: POLB inh) | POLI cherry-pick inconclusive | Pol eta inh-2 76
C1=Cc2ccccc2/C1=C/c1ccc2c(c1)OCO2	none (no result: POLB inh, Pol eta inh-1, WRN inhibitor)
COc1ccc(C(NC(=O)COc2ccc(C#N)cc2)c2ccc(OC)cc2)cc1	none (no result: POLB inh, Pol eta inh-1, WRN inhibitor)
O=C(O)CN1C(=O)/C(=C\c2cc(Br)ccc2OCc2ccc(Cl)cc2)SC1=S	FEN1 inh inconclusive, POLB inh inconclusive, Pol eta inh-1 22µM, WRN inhibitor 56µM | POLI cherry-pick inconclusive | Pol eta inh-2 48
O=C(Cc1ccc(Br)cc1)Nc1ncc([N+](=O)[O-])s1	POLB inh inconclusive, Pol eta inh-1 inconclusive, POLI inh inconclusive | Pol kappa inh-2 inconclusive | Pol eta inh-2 inconclusive
CCc1nnc(NC(=O)CSc2sc3c(O)cc(=O)[nH]c3c2C#N)s1	FEN1 inh 4.5µM, POLB inh 0.56µM, Pol kappa inh-1 8.9µM, Pol eta inh-1 3.5µM, WRN inhibitor 13µM, POLI inh 1.8µM | POLI cherry-pick 42 | Pol kappa inh-2 17 | Pol eta inh-2 30
COc1ccc2[nH]cc(CCNc3cc(-c4c(C)noc4C)ncn3)c2c1	none (no result: FEN1 inh, POLB inh, Pol eta inh-1, WRN inhibitor, POLI inh)
O=C(O)CN1C(=O)/C(=C\c2cc([N+](=O)[O-])ccc2OCc2ccccc2Cl)SC1=S	POLB inh 40µM, Pol kappa inh-1 inconclusive, Pol eta inh-1 22µM, WRN inhibitor 45µM, POLI inh 28µM | POLI cherry-pick inconclusive | Pol eta inh-2 inconclusive
C[N+]1(CC(=O)c2ccc(Cl)cc2)CCOCC1	Pol kappa inh-1 inconclusive, POLI inh inconclusive (no result: POLB inh, Pol eta inh-1, WRN inhibitor)
CCNc1ncc2nc(-c3ccc(Cl)cc3)c(=O)n(-c3ccc(OC)cc3)c2n1	none (no result: FEN1 inh, POLB inh, Pol eta inh-1, WRN inhibitor, POLI inh)
O=C(CSc1nnc(SCc2ccccc2)s1)N/N=C/C=C\c1ccco1	FEN1 inh inconclusive, POLB inh 7.1µM, Pol kappa inh-1 28µM, Pol eta inh-1 20µM, WRN inhibitor inconclusive, POLI inh inconclusive | POLI cherry-pick 42 | Pol eta inh-2 43
CC(=O)C1=C(c2ccc(Cl)c(Cl)c2)N(C(C)=O)n2cnnc2S1	POLB inh inconclusive, POLI inh inconclusive (no result: WRN inhibitor)
Cc1ccc(-n2nc3c(=O)n(C(C)C(=O)NCc4ccccc4C)nc(C)c3c2C)cc1 (stereo not drawn)	FEN1 inh inconclusive, POLB inh 45µM, Pol eta inh-1 89µM (no result: WRN inhibitor) | POLI cherry-pick 75 | Pol kappa inh-2 67 | Pol eta inh-2 inconclusive
COc1ccc(-c2coc3ccc(OC4OC(COC(C)=O)C(OC(C)=O)C(OC(C)=O)C4OC(C)=O)c(OC(C)=O)c3c2=O)cc1 (stereo not drawn)	none (no result: FEN1 inh, POLB inh, Pol eta inh-1, WRN inhibitor, POLI inh)
Cc1ccc(NC(=O)NCCOCCn2c(=O)oc3ccccc32)c(C)c1	none (no result: WRN inhibitor)
Cc1[nH][nH]c(=O)c1C(c1ccc(-c2ccc(C(=O)O)cc2)o1)c1c(C)[nH][nH]c1=O	POLB inh 25µM, Pol eta inh-1 inconclusive, WRN inhibitor inconclusive, POLI inh 4.5µM | POLI cherry-pick 60 | Pol eta inh-2 inconclusive
c1ccc(-n2cnnn2)cc1	none (no result: FEN1 inh, POLB inh, Pol eta inh-1, WRN inhibitor, POLI inh)
O=C(CCN1C(=O)/C(=C\C=C\c2ccccc2)SC1=S)Nc1cccc(C(=O)O)c1	POLB inh 50µM, Pol kappa inh-1 79µM, Pol eta inh-1 22µM, WRN inhibitor inconclusive | POLI cherry-pick 75 | Pol eta inh-2 54
CC[C@@H]1C(c2cccc(C)c2)=NN(c2ccc(Br)cc2)[C@H]1C(=O)N1CCOC1=O	none (no result: FEN1 inh, POLB inh, Pol eta inh-1, WRN inhibitor, POLI inh)

High-throughput results (PubChem BioAssay)
